Measured values as given in PubChem BioAssay (NCI).
Compounds without any hit were thinned out: in the full panel of roughly 83,000, 20% have a hit.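 The endpoint reported here, percent growth, reads 100 for growth as untreated, 0 for no net growth and -100 for all cells dead.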 Calls of active or inactive are those of the source. The calls were made as follows: active = growth percent below 10; inactive = the rest.

How the values were obtained:
Test in all cases: NCI-60 one-dose screen, 48 h (100 = growth as untreated, 0 = no growth, -100 = all killed)
Settings in all cases: 10 µM unless noted
[1] = tested on: SK-MEL-2 melanoma
[2] = tested on: EKVX NSCLC
[3] = tested on: SN12C renal
[4] = tested on: UO-31 renal
[5] = tested on: TK-10 renal
[6] = tested on: ACHN renal
[7] = tested on: CAKI-1 renal
[8] = tested on: A498 renal
[9] = tested on: CCRF-CEM leukemia
[10] = tested on: MOLT-4 leukemia

Measured: growth

O=C1NC(=O)C(Cc2ccccc2)(Cc2ccccc2)N1
inactive: [1] 102% | [2] 101% | [3] 97.9% | [4] 93.6% | [5] 89.4% | [6] 109% | [7] 92.1% | [8] 102% | [9] 92.4% | [10] 90.5%

C=C(C)[C@@H]1CC[C@]2(C(=O)NCCNCCNCCN)CC[C@]3(C)[C@H](CC[C@@H]4[C@@]5(C)CCC(=O)C(C)(C)[C@@H]5CC[C@]43C)[C@@H]12
active: [3] -88.5% [100 µM] | [4] -96.4% [100 µM] | [5] -77.7% [100 µM] | [6] -83.3% [100 µM] | [7] -8.79% [100 µM] | [9] -11.3% [100 µM] | [10] -16.3% [100 µM]
inactive: [1] 56.4% [100 µM] | [2] 11.4% [100 µM] | [8] 80.8% [100 µM]

CC1Cc2ccc(OCCN(C)C)cc2C1=O (stereo not given)
inactive: [1] 91.9% | [2] 109% | [3] 101% | [4] 88.1% | [5] 84.6% | [6] 106% | [7] 98% | [8] 91.2% | [9] 103% | [10] 102%

CCCCCCCCCCCCCC[n+]1cccc(C(N)=O)c1
active: [1] -12.1% | [2] -16.2% | [3] 1.56% | [9] -18.8% | [10] -31%
inactive: [4] 62% | [5] 24% | [6] 35.4% | [7] 15.5% | [8] 61.1%

COc1ccc(C(=O)CSc2nccc(Nc3ccc(C(=O)O)cc3)n2)cc1
inactive: [1] 103% | [2] 103% | [3] 99.3% | [4] 82% | [5] 103% | [6] 101% | [7] 97.7% | [8] 106% | [9] 105% | [10] 106%

COc1c(B(O)O)cccc1-c1nc2ccc3[nH]ncc3c2c2c1CCC2
inactive: [1] 58.2% | [2] 47.9% | [3] 74.3% | [4] 23.5% | [5] 36.4% | [6] 36.4% | [7] 16.6% | [8] 34.7% | [9] 64.2% | [10] 61.6%

CC1(C)CC[C@]2(C(=O)O)CC[C@]3(C)[C@H](CC[C@@H]4[C@@]5(C)CCC(=O)C(C)(C)[C@@H]5CC[C@]43C)[C@H]2[C@H]1OC(=O)C(F)(F)F
active: [1] -71.8% [100 µM] | [2] -69.6% [100 µM] | [3] -82.1% [100 µM] | [4] -96.4% [100 µM] | [5] -84.1% [100 µM] | [6] -94.1% [100 µM] | [7] -71.2% [100 µM] | [8] -81.2% [100 µM] | [9] -25% [100 µM] | [10] -26.4% [100 µM]

COc1ccc(C=C2c3ccccc3-c3ccccc32)cc1
inactive: [1] 54.9% | [2] 66.8% | [3] 61.6% | [4] 54.3% | [5] 68.6% | [6] 58.4% | [7] 49% | [8] 15.7% | [9] 57.7% | [10] 52.3%

NC(=O)c1c(NC(=O)COC(=O)Cc2ccccc2F)sc2c1CCC2
inactive: [1] 99.9% | [2] 101% | [3] 109% | [4] 72.6% | [5] 124% | [6] 109% | [7] 99% | [8] 117% | [9] 108% | [10] 86.6%

CCCCCC1CCCCN1C(=O)OCCCC (stereo not given)
inactive: [1] 102% | [2] 89.1% | [3] 73.3% | [4] 84.3% | [5] 95.6% | [6] 104% | [7] 79.7% | [8] 88.1% | [9] 84.6% | [10] 99.5%

CCCCC1COc2cccc3c2N1C=C/C3=C\C(=O)n1ccc2ccccc21 (stereo not given)
inactive: [1] 70.7% | [2] 82.9% | [3] 94.7% | [4] 57.5% | [5] 118% | [6] 88.5% | [7] 41% | [8] 70.1% | [9] 67% | [10] 40.9%

Nc1cc(C(=O)O)[nH]c(=S)n1
inactive: [1] 98.9% | [2] 92.6% | [3] 99.7% | [4] 87.5% | [5] 93.4% | [6] 103% | [7] 94.9% | [8] 101% | [9] 94.5% | [10] 101%

C=C(CN=[N+]=[N-])[C@@H]1CC[C@]2(C)[C@H](CC[C@@H]3[C@H]4[C@H]5OC(=O)[C@@]4(CCC5(C)C)CC[C@]32C)[C@@]1(C)CCC#N
inactive: [1] 83.4% [100 µM] | [2] 90.6% [100 µM] | [3] 76.2% [100 µM] | [4] 80.2% [100 µM] | [5] 105% [100 µM] | [6] 93.9% [100 µM] | [7] 53.5% [100 µM] | [8] 85.2% [100 µM] | [9] 74.6% [100 µM] | [10] 58% [100 µM]

COc1ccc(NC(=O)Nc2ccc(-c3cccnc3)cc2N2CCC(CO)CC2)cc1
active: [8] 9.13%
inactive: [1] 73.6% | [2] 60% | [3] 70.9% | [4] 97.8% | [5] 47.1% | [6] 97.3% | [7] 64.1% | [9] 95.4% | [10] 93.2%

CC1(C)NCCC[C@]2(C)[C@H]3C=CC4=C5C[C@](C)(CO)CC[C@]5(C)CC[C@@]4(C)[C@]3(C)CC[C@@H]12
active: [1] -84.9% [100 µM] | [2] -87.1% [100 µM] | [3] -94% [100 µM] | [4] -98.1% [100 µM] | [5] -78.3% [100 µM] | [6] -95.4% [100 µM] | [7] -96.5% [100 µM] | [8] -88.7% [100 µM] | [9] -44.1% [100 µM] | [10] -56.7% [100 µM]

COc1cc(-c2nc(SCCC(C)C)nc(Nc3ccc(S(N)(=O)=O)cc3)c2C#N)cc(OC)c1OC
inactive: [1] 51.4% | [2] 45.1% | [3] 26.4% | [4] 14.7% | [5] 50% | [6] 29.5% | [7] 17.1% | [8] 43.5% | [9] 14.1%
active: [10] 1.98%

CCc1cccc(Cl)c1
inactive: [1] 118% | [2] 105% | [3] 90.6% | [4] 85.3% | [5] 107% | [6] 98.9% | [7] 108% | [8] 120% | [9] 88.2% | [10] 98.1%

O=C(NNc1ccc(-c2ccccc2)nn1)c1ccccc1
inactive: [1] 107% | [2] 95.2% | [3] 97.2% | [4] 89% | [5] 107% | [6] 100% | [7] 82.2% | [8] 92.4% | [9] 107% | [10] 90.3%

CNc1cc(C(=O)O)nc(NC)n1
inactive: [1] 103% | [2] 97.1% | [3] 95.1% | [4] 88.4% | [5] 99.2% | [6] 99.9% | [7] 98.4% | [8] 79.7% | [9] 100% | [10] 101%

CC1(C)CC(=O)c2c(ccc(C(=O)C[C@@H](N)CO)c2N)O1
active: [1] 9.07% | [7] 4.82% | [8] -70.4%
inactive: [2] 80.7% | [3] 14.8% | [4] 25.1% | [5] 61.4% | [6] 36.3% | [9] 13% | [10] 21%

C[C@H]1[C@H](C)CC[C@]2(C(=O)N3CCN(C)CC3)CC[C@]3(C)C(=CC[C@@H]4[C@@]5(C)C/C(=C/c6ccco6)C(=O)C(C)(C)[C@@H]5CC[C@]43C)[C@H]12
active: [4] -97.5% [100 µM]
inactive: [1] 42.1% [100 µM] | [2] 42.3% [100 µM] | [3] 28% [100 µM] | [5] 43.7% [100 µM] | [6] 20.8% [100 µM] | [7] 26.2% [100 µM] | [8] 53.8% [100 µM] | [9] 16.5% [100 µM] | [10] 22.6% [100 µM]

C/C=C/C1OC23CCCCC2C(C#N)(C(=N)O3)C1(C#N)C#N (stereo not given)
inactive: [1] 107% | [2] 106% | [3] 93.7% | [4] 76.2% | [5] 103% | [6] 94.1% | [7] 81.2% | [8] 118% | [9] 81.2% | [10] 95%

CS(=O)(=O)c1cccnn1
inactive: [1] 98.8% | [2] 76.9% | [3] 89.1% | [4] 79.9% | [5] 109% | [6] 97.7% | [7] 73.6% | [8] 66.7% | [9] 84.9% | [10] 132%

C=C(C)[C@@H]1CC[C@]2(C(=O)NCCCN)CC[C@]3(C)[C@H](CC[C@@H]4[C@@]5(C)CC[C@H](O)C(C)(C)[C@@H]5CC[C@]43C)[C@@H]12
active: [1] -24.2% [100 µM] | [2] -15.7% [100 µM] | [3] -34.7% [100 µM] | [4] -34.3% [100 µM] | [5] -32.2% [100 µM] | [6] -49.2% [100 µM] | [7] -54.5% [100 µM] | [8] -44.8% [100 µM] | [9] 1.39% [100 µM] | [10] 2.76% [100 µM]
